Read-out in assay [1]: Pyruvate Dehydrogenase Kinase 4 (PDK4), PDK4 (gene 5166)
In words: LTEA_HepaRG_PDK4: Life Technologies and Expression Analysis (LTEA) Assay for Pyruvate Dehydrogenase Kinase 4 (PDK4) using HepaRG (AID 2283525). The note with it: mRNA level, 48 h; actives raise or lower the signal. An outline of the steps:
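Readout is qRT-PCR of PDK4 transcript, normalized to three housekeeping genes, with bidirectional fitting against 0.5% DMSO vehicle. Differentiated HepaRG cells were treated 48 h in serum-free induction medium, duplicate wells, eight-point half-log series topping at 100 uM.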

Read-out in assay [2]: NAD(P)H dehydrogenase [quinone] 1 (NQO1), NQO1 (gene 1728)
The assay is described as follows: LTEA_HepaRG_NQO1: Life Technologies and Expression Analysis (LTEA) Assay for NAD(P)H dehydrogenase [quinone] 1 (NQO1) using HepaRG (AID 2283526). To be noted: mRNA level, 48 h; actives raise or lower the signal. An outline of the steps:
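Transcript induction or suppression is quantified by qRT-PCR in human HepaRG liver cells dosed for 48 hours. Eight half-log concentrations topping at 100 uM are used, with 0.5% DMSO as vehicle and baseline.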

Read-out in assay [3]: succinate dehydrogenase complex iron sulfur subunit B (SDHB), SDHB (gene 6390)
The assay is described as follows: LTEA_HepaRG_SDHB: Life Technologies and Expression Analysis (LTEA) Assay for succinate dehydrogenase complex iron sulfur subunit B (SDHB) using HepaRG (AID 2283528). To be noted: mRNA level, 48 h; actives raise or lower the signal. An outline of the steps: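 Readout is SDHB transcript level by qRT-PCR, normalised to three housekeeping genes and fitted bidirectionally against 0.5% DMSO vehicle. Human HepaRG cells were treated for 48 h at up to 100 uM.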

Read-out in assay [4]: Signal transducer and activator of transcription 3 (Homo sapiens) (UniProt P40763)
The assay is described as follows: LTEA_HepaRG_STAT3: Life Technologies and Expression Analysis (LTEA) Assay for Signal transducer and activator of transcription (STAT3) using HepaRG (AID 2283529). The note with it: mRNA level, 48 h; actives raise or lower the signal. An outline of the steps: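 STAT3 transcript quantified by qRT-PCR against three housekeeping genes (ACTB, GAPDH, POLR2A), fitted both directions relative to DMSO. HepaRG cultures exposed 48 h to eight half-log concentrations, top 100 uM, 0.5% DMSO, serum-free induction medium.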

Read-out in assay [5]: solute carrier (SLCO1B1), SLCO1B1 (gene 10599)
The assay is described as follows: LTEA_HepaRG_SLCO1B1: Life Technologies and Expression Analysis (LTEA) Assay for solute carrier (SLCO1B1) using HepaRG (AID 2283530). The note with it: mRNA level, 48 h; actives raise or lower the signal. An outline of the steps:
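Human HepaRG cultures treated for 48 h with an eight-concentration half-log series topping at 100 uM; SLCO1B1 measured by qRT-PCR and fitted bidirectionally relative to DMSO.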

Read-out in assay [6]: sulfotransferase 2A1 (SULT2A1), SULT2A1 (gene 6822)
The assay is described as follows: LTEA_HepaRG_SULT2A1: Life Technologies and Expression Analysis (LTEA) Assay for sulfotransferase 2A1 (SULT2A1) using HepaRG (AID 2283531). To be noted: mRNA level, 48 h; actives raise or lower the signal. An outline of the steps:
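Gene-expression endpoint in a human liver cell line: SULT2A1 mRNA change after 48 h chemical treatment, curves fitted in both directions relative to 0.5% DMSO vehicle. Concentrations spanned eight half-log steps from 100 uM.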

Read-out in assay [7]: Transforming Growth Factor (TGFA), TGFA (gene 7039)
The assay is described as follows: LTEA_HepaRG_TGFA: Life Technologies and Expression Analysis (LTEA) Assay for Transforming Growth Factor (TGFA) using HepaRG (AID 2283532). To be noted: mRNA level, 48 h; actives raise or lower the signal. An outline of the steps: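 TGFA transcript quantified by qRT-PCR (Fluidigm arrays) against three housekeeping genes, after 48 hours chemical treatment of HepaRG cells. Top concentration 100 uM with half-log dilutions, 8 points, duplicates, 0.5% DMSO.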

Read-out in assay [8]: Transforming Growth Factor (TGFB1), TGFB1 (gene 7040)
The assay is described as follows: LTEA_HepaRG_TGFB1: Life Technologies and Expression Analysis (LTEA) Assay for Transforming Growth Factor (TGFB1) Transporter using HepaRG (AID 2283533). To be noted: mRNA level, 48 h; actives raise or lower the signal. An outline of the steps: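 Eight-point concentration-response (max 100 uM, half-log) in HepaRG under serum-free induction conditions, 48 h. TGFB1 mRNA by qRT-PCR, housekeeping-normalized.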

Read-out in assay [9]: TIMP1, TIMP1 (gene 7076)
In words: LTEA_HepaRG_TIMP1: Life Technologies and Expression Analysis (LTEA) Assay for TIMP1 using HepaRG (AID 2283534). To be noted: mRNA level, 48 h; actives raise or lower the signal. An outline of the steps: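 TIMP1 induction or repression in HepaRG cells after 48 h chemical exposure (eight concentrations, highest 100 uM), assessed by normalized qRT-PCR with bidirectional fitting to DMSO controls.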

Read-out in assay [10]: Tumor necrosis factor receptor 1 (TNFRSF1A), TNFRSF1A (gene 7132)
The assay is described as follows: LTEA_HepaRG_TNFRSF1A: Life Technologies and Expression Analysis (LTEA) Assay for Tumor necrosis factor receptor 1 (TNFRSF1A) using HepaRG (AID 2283535). The note with it: mRNA level, 48 h; actives raise or lower the signal. An outline of the steps: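 Assay uses 48 h chemical treatment of differentiated HepaRG monolayers, tested in duplicate at eight concentrations from 100 uM downward in 0.5% DMSO. mRNA is normalized to ACTB, GAPDH and POLR2A, with induction or suppression fitted relative to vehicle.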

Read-out in assay [11]: Thyroid Hormone Responsive (THRSP), THRSP (gene 7069)
The assay is described as follows: LTEA_HepaRG_THRSP: Life Technologies and Expression Analysis (LTEA) Assay for Thyroid Hormone Responsive (THRSP) using HepaRG (AID 2283536). The note with it: mRNA level, 48 h; actives raise or lower the signal. An outline of the steps: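 THRSP transcript quantified by Fluidigm qRT-PCR against three housekeeping genes after 48 h chemical exposure of HepaRG cells in serum-free induction medium; eight-point half-log series, top 100 uM, 0.5% DMSO vehicle, duplicate wells.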

Read-out in assay [12]: Cellular tumor antigen p53 (Homo sapiens) (UniProt P04637)
The assay is described as follows: LTEA_HepaRG_TP53: Life Technologies and Expression Analysis (LTEA) Assay for Tumor Protein P53 (TP53) using HepaRG (AID 2283537). The note with it: mRNA level, 48 h; actives raise or lower the signal. An outline of the steps: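 Read-out is TP53 transcript level by microfluidic qRT-PCR, normalised to three housekeeping genes and fitted bidirectionally against DMSO. Human HepaRG cells received compounds for 48 h, highest concentration 100 uM.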

Read-out in assay [13]: UDP glucuronosyltransferase (UGT1A1), UGT1A1 (gene 54658)
In words: LTEA_HepaRG_UGT1A1: Life Technologies and Expression Analysis (LTEA) Assay for UDP glucuronosyltransferase (UGT1A1) using HepaRG (AID 2283538). The note with it: mRNA level, 48 h; actives raise or lower the signal. An outline of the steps:
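Cells are plated, cultured 48 h, switched to serum-free induction medium, then dosed 48 h at eight concentrations (max 100 uM, 0.5% DMSO). RNA is isolated and UGT1A1 expression measured by qRT-PCR; changes versus DMSO are fitted in both directions.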

Read-out in assay [14]: UDP glucuronosyltransferase (UGT1A6), UGT1A6 (gene 54578)
The assay is described as follows: LTEA_HepaRG_UGT1A6: Life Technologies and Expression Analysis (LTEA) Assay for UDP glucuronosyltransferase (UGT1A6) using HepaRG (AID 2283539). To be noted: mRNA level, 48 h; actives raise or lower the signal. An outline of the steps:
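Measures mRNA change in HepaRG hepatic cells exposed 48 h to chemicals (eight-point, maximum 100 uM, 0.5% DMSO vehicle) in serum-free induction medium. Expression normalized to endogenous controls; DMSO served as negative control and baseline.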

Read-out in assay [15]: X-box binding protein 1 (XBP1), XBP1 (gene 7494)
The assay is described as follows: LTEA_HepaRG_XBP1: Life Technologies and Expression Analysis (LTEA) Assay for X-box binding protein 1 (XBP1) using HepaRG (AID 2283540). To be noted: mRNA level, 48 h; actives raise or lower the signal. An outline of the steps: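 Eight concentrations (half-log, highest 100 uM, 0.5% DMSO) tested in duplicate on HepaRG cells over 48 h in serum-free induction medium; qRT-PCR of XBP1 normalised to ACTB, GAPDH, POLR2A.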

Assay [16] can be described thus: LTEA_HepaRG_LDH_cytotoxicity: Cytotoxicity Assessment in the Life Technologies and Expression Analysis (LTEA) Assay (AID 2283563; active means hit-call score of the fitted dose curve at least 0.9, where 1 is the maximum). An outline of the steps: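 Spent-medium LDH after 48 h chemical exposure of HepaRG cells in serum-free induction medium; eight concentrations, half-log dilutions from 100 uM, duplicate wells, fitted upward relative to 0.5% DMSO.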
A short description of assay [17]: ATG_XTT_Cytotoxicity: Cytotoxicity Assessment in the Attagene TRANS-FACTORIAL HepG2 Assay (AID 2283584; active means hit-call score of the fitted dose curve at least 0.9, where 1 is the maximum). An outline of the steps: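 24 h chemical exposure of reporter-transfected HepG2; XTT signal loss vs DMSO indicates cytotoxicity.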
Assay [18] deals with Cellular tumor antigen p53 (Homo sapiens) (UniProt P04637). In words: TOX21_p53_BLA_p2_ratio: Tox21 HCT-116 p53 Agonism Beta-lactamase Assay, Ratio, Phase 2 (AID 2283592; active means hit-call score of the fitted dose curve at least 0.9, where 1 is the maximum). An outline of the steps:
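DMSO-normalized, positive-direction endpoint derived from the 460 nm/530 nm FRET ratio in HCT116 p53 beta-lactamase reporter cells exposed 16 h at 37C and loaded with CCF4-AM for 2 h.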

Assay [19] in a line: TOX21_p53_BLA_p2_viability: Viability Assessment in the Tox21 HCT-116 p53 Agonism Beta-lactamase Assay, Phase 2 (AID 2283591; active means hit-call score of the fitted dose curve at least 0.9, where 1 is the maximum;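 further: compound exposure lasted 16 h at 37 °C; actives lower the ATP signal meaning cytotoxicity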). An outline of the steps:
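Cytotoxicity readout: CellTiter-Glo ATP luminescence, 30 min at room temperature, after the beta-lactamase read. Cells were HCT116 exposed 16 h at 37C to compounds pin-transferred at 217-fold dilution from DMSO stocks.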

Inconclusive results are not listed. The source made the active and inactive calls. How the source made its calls, unless noted: active means hit-call score of the fitted dose curve at least 0.9, where 1 is the maximum; inactive means score below 0.9.

Chain of Signal transducer and activator of transcription 3 (Homo sapiens) (P40763 whole entry, looked up): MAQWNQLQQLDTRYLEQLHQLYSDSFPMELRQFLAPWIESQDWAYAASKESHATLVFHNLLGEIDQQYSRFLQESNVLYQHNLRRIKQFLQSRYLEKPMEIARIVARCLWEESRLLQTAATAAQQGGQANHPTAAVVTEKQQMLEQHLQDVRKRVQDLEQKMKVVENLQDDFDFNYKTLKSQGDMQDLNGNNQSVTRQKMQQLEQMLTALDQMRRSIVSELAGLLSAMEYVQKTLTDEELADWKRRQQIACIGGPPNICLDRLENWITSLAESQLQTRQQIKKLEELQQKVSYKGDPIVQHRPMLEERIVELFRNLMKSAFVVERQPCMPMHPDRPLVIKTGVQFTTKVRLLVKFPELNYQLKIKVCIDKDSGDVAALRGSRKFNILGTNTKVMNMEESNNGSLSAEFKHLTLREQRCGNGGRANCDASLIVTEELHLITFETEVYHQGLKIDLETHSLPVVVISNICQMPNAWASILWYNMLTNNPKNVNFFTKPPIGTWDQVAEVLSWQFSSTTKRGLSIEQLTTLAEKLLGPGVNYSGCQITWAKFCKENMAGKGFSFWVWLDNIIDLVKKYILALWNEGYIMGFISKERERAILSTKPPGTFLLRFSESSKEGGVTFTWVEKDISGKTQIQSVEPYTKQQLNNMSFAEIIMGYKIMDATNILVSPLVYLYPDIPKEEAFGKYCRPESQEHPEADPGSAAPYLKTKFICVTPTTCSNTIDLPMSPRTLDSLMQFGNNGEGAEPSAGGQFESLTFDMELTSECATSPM
Chain of Cellular tumor antigen p53 (Homo sapiens) (P04637 whole entry, looked up): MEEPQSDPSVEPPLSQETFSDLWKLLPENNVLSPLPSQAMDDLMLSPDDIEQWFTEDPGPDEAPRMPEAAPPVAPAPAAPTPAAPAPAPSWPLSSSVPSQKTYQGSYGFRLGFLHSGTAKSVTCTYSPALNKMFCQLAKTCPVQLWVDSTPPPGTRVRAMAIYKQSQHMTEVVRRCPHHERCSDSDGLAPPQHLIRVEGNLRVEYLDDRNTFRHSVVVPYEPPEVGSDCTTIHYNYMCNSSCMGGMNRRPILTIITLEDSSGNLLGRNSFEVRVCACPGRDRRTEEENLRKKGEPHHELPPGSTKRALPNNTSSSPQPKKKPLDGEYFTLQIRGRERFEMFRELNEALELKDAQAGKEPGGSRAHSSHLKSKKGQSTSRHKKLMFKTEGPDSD

Turning to `C=C(C)C(=O)OCCC(F)(F)C(F)(F)C(F)(F)C(F)(F)C(F)(F)C(F)(F)F`, in assay [1], the AC50 is 14 µM (active). Further, the compound was classed as inactive in [2], in [3], in assay [4], in assay [5], in assay [6] and in [7]. Moreover, the compound was called inactive in [8], in [9], in assay [10], in assay [11], in assay [12] and in assay [13]. Moreover, the outcome in assay [14], in assay [15], in [16], in assay [17] and in assay [18] was inactive.

For `CCCCCCCCC(=O)O`, the outcome in assay [1], in [2], in assay [3], in assay [4], in [5] and in assay [6] was inactive. For the same compound, the result in assay [7], in assay [8], in [9], in [10], in assay [11] and in assay [12] was inactive. For the same compound, the compound was classed as inactive in assay [13], in assay [14], in [15], in assay [16], in [17] and in assay [19]. In addition, in assay [18], the result was inactive.

Turning to `CC(=O)CC(C)(C)O`, the call in assay [1], in assay [2], in assay [3], in [4], in assay [5] and in assay [6] was inactive. For the same compound, the call in assay [7], in assay [8], in [9], in assay [10], in [11] and in assay [12] was inactive. Moreover, the outcome in [13], in [14], in assay [15], in [16], in [17] and in assay [19] was inactive. For the same compound, in assay [18], the outcome was inactive.

In the case of `CC(=O)NC1(c2cccc(F)c2)CCN(CC[C@@]2(c3ccc(Cl)c(Cl)c3)CN(c3ccccc3)C(=O)CO2)CC1`, the call in assay [1], in assay [2], in [3], in assay [4], in assay [6] and in assay [7] was inactive. Besides, the call in [8], in [9], in [10], in assay [12], in [14] and in assay [15] was inactive. Also, the concentration at half-maximal activity (AC50) in assay [5] is 79.7 µM (active); in assay [11], 20.5 µM (active); in assay [13] it was 41.5 µM (active); in assay [19] it was 57.1 µM (active); in assay [18] it was 71.4 µM (active).

Take `O=C(O)c1ccccc1C(c1ccc(O)cc1)c1ccc(O)cc1`: the compound was called inactive in assay [1], in [2], in [3], in assay [4], in [5] and in assay [6]. Further, the call in assay [7], in [8], in [9], in assay [10], in assay [11] and in assay [13] was inactive. Further, the result in assay [14], in assay [15] and in [16] was inactive.

Source of the values: PubChem BioAssay (EPA / NIEHS).
